Compounds with a hit are over-represented: about 1.9% of the library has one in this group of screens.
CXXC DNA block: qHTS Fluorescence Polarization Assay for Inhibitors of MLL CXXC domain - DNA interaction; Potency, µM (highest dose often 115 µM), hits mostly inhibitors; hit rate 0.037% among 290,000; MLL-CXXC / FITC-HOXA9 DNA fluorescence polarization; AID 2662, 2010; Histone-lysine N-methyltransferase 2A (Homo sapiens), Q03164; active = well fitted inhibition curve with a large enough effect in the polarisation, with a control signal flat, not every such curve was filed as active; inconclusive = small, poorly fitted or top-dose-only effect, or effect the other way, or a change in a side signal; inactive = no such curve, though single readings can be large or run the other way; the % refers to the polarisation
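Purified MLL-CXXC (added from a 7 uM solution) was preincubated 5 min at ambient with pinned compounds in 50 mM Tris-HCl pH 7.5, 50 mM NaCl, 1 mM DTT, 0.05% BSA. Fluorescein-labeled HOX-A9 DNA (50 nM solution) followed, 30 min, then polarization read.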
PINK1 modulator: A Quantitative High throughput Screen to Identify Chemical Modulators of PINK1 Expression | PINK1 immunofluorescence, high-content cytometry, 24 h | hit rate 0.2% among 410,000 | Potency, µM (doses to about 76.6 µM), actives largely listed as activators; active = well fitted activation curve with a large enough effect; inconclusive = small, poorly fitted or top-dose-only effect; cell line not stated here; note: nearly all actives have a fitted effect of over 65% in size
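Stable cell line treated 24 h with compounds at 5 concentrations (CCCP controls), then fixed and immunostained for PINK1 plus nuclear and cell stains; PINK1 immunofluorescence quantified by laser-scanning microplate cytometry.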
Epigenetic derep: Quantitative High-Throughput Screen for Regulators of Epigenetic Control | murine LDR cells, GFP reporter derepression, 30 h | hit rate 0.2% among 280,000 | Potency, µM (doses to about 53.9 µM), hits mostly activators; note: nearly all actives have a fitted effect of over 60% in size
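Readout is the number of GFP-expressing murine LDR cells, counted by cytometry following washing. Cells were treated with compound for 30 h at 37 C; the stably integrated CMV-GFP locus is normally silent.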
Menin MLL FP TR: qHTS Assay for Inhibitors Targeting the Menin-MLL Interaction in MLL Related Leukemias: Competition With Texas Red Labeled MLL-derived Mutant Peptide | O00255 | Menin + Texas Red MLL mutant peptide, fluorescence polarization | Potency, µM (highest dose often 61.6 µM), actives largely listed as inhibitors | hit rate 0.23% among 270,000 | AID 1768, 2009; active = well fitted inhibition curve with a large enough effect in the polarisation, with a control signal flat, not every such curve was filed as active; inconclusive = small, poorly fitted or top-dose-only effect, or effect the other way, or a change in a side signal; inactive = no such curve, though single readings can be large or run the other way; the % refers to the polarisation
ClpP mod: qHTS Assay for Activators of ClpP | ATP-dependent Clp protease proteolytic subunit (Bacillus subtilis (strain 168)), P80244 | purified B. subtilis ClpP, FRET peptide cleavage, 20 min | Potency, µM (titrated, usually from 57.5 µM) | hit rate 1.9% among 340,000; active = well fitted falling curve with a large enough effect; inconclusive = small, poorly fitted or top-dose-only effect; inactive = no such curve, though single readings can be large or run the other way; note: the source files actives as falling curves though it sought activators and does not explain the sign; nearly all actives have a fitted effect of over 65% in size
Target sequence (P80244 whole entry, looked up): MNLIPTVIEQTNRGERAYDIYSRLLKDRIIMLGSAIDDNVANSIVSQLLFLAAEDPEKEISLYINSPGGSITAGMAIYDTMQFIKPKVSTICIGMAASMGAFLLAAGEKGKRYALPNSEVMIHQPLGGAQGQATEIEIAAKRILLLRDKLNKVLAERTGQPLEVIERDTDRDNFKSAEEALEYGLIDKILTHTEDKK
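Purified B. subtilis ClpP, 10 microg/mL final in Tris/HCl pH8 with KCl, BSA, glycerol and Tween-20, cleaved an Abz/nitrotyrosine-quenched decapeptide. Fluorescence (ex 320, em 430) was read at 0 and 20 min at room temperature. Delta was normalized to 5.8 microM ADEP and DMSO/no-enzyme controls.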
Menin-MLL FL inh: qHTS Assay for Inhibitors Targeting the Menin-MLL Interaction in MLL Related Leukemias: Competition With Fluorescein Labeled MLL-derived Peptide; FP activity change, % at 61.4 µM; AID 1766, 2009; Fluorescence polarization, fluorescein-MLL peptide displacement from menin; 290,000 tested, under 10 active; active = well fitted curve in the direction sought with a large enough effect in the polarisation, not every such curve was filed as active; inconclusive = small, poorly fitted or top-dose-only effect, or effect the other way, or a change in a side signal; inactive = no such curve, though single readings can be large or run the other way; the % refers to the polarisation
MLL CXXC FP-Fl: qHTS Fluorescence Polarization (FP) Assay for Inhibitors of MLL CXXC domain - DNA interaction: Fluorescein FP. shares compounds with CXXC DNA block. MLL CXXC-DNA binding, fluorescein FP. Potency, µM (doses to about 345 µM), most hits filed as inhibitors. hit rate 70% among 200; note: nearly all actives have a fitted effect of over 80% in size
MLL CXXC TxRed: qHTS Fluorescence Polarization (FP) Assay for Inhibitors of MLL CXXC domain - DNA interaction: Texas Red FP | Potency, µM (top dose mostly 345 µM), usual class: inhibitors | shares compounds with CXXC DNA block | AID 624161, 2012 | MLL CXXC-DNA binding, Texas Red fluorescence polarization | hit rate 40% among 200; note: nearly all actives have a fitted effect of over 75% in size
MLL CXXC TRF: qHTS Fluorescence Polarization (FP) Assay for Inhibitors of MLL CXXC domain - DNA interaction: HTRF Assay; MLL CXXC-DNA binding, HTRF, biochemical; hit rate 30% among 210; Potency, µM (doses to about 172 µM), usual class: inhibitors; AID 624162, 2012; shares compounds with CXXC DNA block; note: nearly all actives have a fitted effect of over 80% in size
Each line names hits and unclear results; the compound was inactive in the other large screens (follow-up assays come after a bar, where shown). Unless noted, calls come from the whole dose curve; as a rule, active = well fitted curve in the direction sought with a large enough effect; inconclusive = small, poorly fitted or top-dose-only effect, or another doubt; inactive = no such curve, though single readings can be large; an effect the other way counts as inactive or inconclusive.

CCn1nc(-c2cccs2)nc2c(=O)n(C)c(=O)nc1-2	CXXC DNA block inconclusive, Epigenetic derep inconclusive, Menin MLL FP TR inconclusive | MLL CXXC FP-Fl inconclusive | MLL CXXC TxRed inconclusive | MLL CXXC TRF inactive
C[C@@H]1Cc2c(Cl)cc(C(=O)N[C@@H](Cc3ccccc3)C(=O)O)c(O)c2C(=O)O1	none (no result: CXXC DNA block, PINK1 modulator, ClpP mod)
O=S(=O)(CCN1CCN(c2ccccn2)CC1)c1ccc(Cl)cc1Cl	ClpP mod inconclusive (no result: Menin MLL FP TR)
CC1=C2C(=O)C3C(CC=C4C[C@@H](O)CC[C@@]43C)[C@@H]2CC[C@]12O[C@@H]1C[C@H](C)CN[C@H]1C2C (some centres undefined)	none (no result: CXXC DNA block, PINK1 modulator, Epigenetic derep, ClpP mod)
O=C(O)Cn1cc(/C=C2\C(=O)NC(=O)N(c3ccc(F)cc3)C2=O)c2ccccc21	CXXC DNA block inconclusive, Menin-MLL FL inh inconclusive (no result: PINK1 modulator, Epigenetic derep, ClpP mod) | MLL CXXC FP-Fl inconclusive | MLL CXXC TxRed 89.5µM | MLL CXXC TRF inconclusive
NC(Cc1cc(O)c(O)cc1O)C(=O)O (centres undefined)	CXXC DNA block inconclusive, Menin MLL FP TR inconclusive, Menin-MLL FL inh inconclusive | MLL CXXC FP-Fl 17.9µM | MLL CXXC TxRed inconclusive | MLL CXXC TRF 30.6µM
O=C(O)CCn1cc(C=C2C(=O)NC(=S)NC2=O)c(-c2ccccc2)n1	CXXC DNA block 31.6µM (no result: ClpP mod) | MLL CXXC FP-Fl 4µM | MLL CXXC TxRed 89.5µM | MLL CXXC TRF 6.11µM
CN1C(=O)C(=Cc2ccccc2OCc2ccc(C(=O)O)cc2)C(=O)N(C)C1=O	CXXC DNA block 20µM (no result: ClpP mod) | MLL CXXC FP-Fl inconclusive | MLL CXXC TxRed 142µM | MLL CXXC TRF 61.1µM
CCOP(=O)(OCC)O/C(=C/Cl)c1ccc(Cl)cc1Cl	CXXC DNA block 63.1µM, Menin-MLL FL inh inconclusive (no result: PINK1 modulator, Epigenetic derep, ClpP mod) | MLL CXXC FP-Fl 159µM | MLL CXXC TxRed inactive | MLL CXXC TRF inactive
CC1=C(O)C(=O)[C@@H]2O[C@@H]2C1=O	none (no result: CXXC DNA block, PINK1 modulator, Menin MLL FP TR, ClpP mod, Menin-MLL FL inh)
COc1ccc(/C=C2/C(=O)NC(=O)N(C3CCCCC3)C2=O)cc1CSc1ccccn1	CXXC DNA block inconclusive, Menin MLL FP TR inconclusive (no result: PINK1 modulator, ClpP mod) | MLL CXXC FP-Fl 142µM | MLL CXXC TxRed 142µM | MLL CXXC TRF 76.9µM
N[C@@H](Cc1ccc(O)cc1)C(=O)O	none (no result: PINK1 modulator, ClpP mod)
CCc1ccccc1NC(=O)C(CC)Oc1ccccc1-c1nnc(-c2ccccc2)o1 (centres undefined)	ClpP mod inconclusive (no result: CXXC DNA block, Menin MLL FP TR, Menin-MLL FL inh)
COCCNC(=O)Cn1cc(/C=C2\C(=O)NC(=O)N(c3ccccc3F)C2=O)c2ccccc21	Menin-MLL FL inh inconclusive (no result: Epigenetic derep)
Cc1ccc2cc3c(ccc4ccccc43)c3c2c1CC3	none (no result: CXXC DNA block, PINK1 modulator, Menin MLL FP TR, ClpP mod, Menin-MLL FL inh)
O=C(O)CCn1cc(C=C2C(=O)NC(=S)NC2=O)c(-c2cc3ccccc3oc2=O)n1	Menin-MLL FL inh inconclusive
